Results published in PubChem BioAssay (Tox21).
Values joined by “and” are separate entries in the source; they are usually repeats but may differ in a detail not shown here. Equal entries are not always repeated. Records with an inconclusive call do not appear. A call without a number means that no potency is given here. More than one record can exist for a structure, and the calls need not agree. Active and inactive are the calls of the source. Unless noted, calls come from the whole dose curve; as a rule, active = well fitted curve in the direction sought with a large enough effect in the repeat runs; inconclusive = weak or mixed curves; inactive = no such curve, though single readings can be large; an effect the other way counts as inactive or inconclusive.

Legend:
[1] = qHTS assay to identify small molecule antagonists of the sonic hedgehog signaling (Shh) pathway (AID 1259369; calls by dose curve; note: nearly all actives have a fitted effect of over 45% in size; note: potency is the fitted concentration of half-maximal effect)
Procedure, shortened: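 Screening used 3T3Gli1-Luc cells at 2,000 per well, compounds delivered in DMSO, and conditioned medium as agonist stimulus; plates incubated 24hr at 37 C and 5% CO2 before a 30min luciferase step.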

[2] = qHTS assay to identify small molecule agonists of the androgen receptor (AR) signaling pathway in the presence of an antagonist - cell viability counter screen (AID 1259379); note: nearly all actives have a fitted effect of over 25% in size; note: potency is the fitted concentration of half-maximal effect
Procedure, shortened: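 In MDA-kb2 cells (human breast carcinoma, MMTV-luciferase), compounds at 15 concentrations plus 3.0uM nilutamide; 16 hr, 37C, 0% CO2; CellTiter-Fluor fluorescence read for viability.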

[3] = qHTS assay to identify small molecule agonists of the estrogen receptor beta (ER-beta) signaling pathway - cell viability counter screen (AID 1259380); note: nearly all actives have a fitted effect of over 30% in size; note: potency is the fitted concentration of half-maximal effect
Procedure, shortened: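 Viability of ER-beta-UAS-bla HEK293T cells was determined by CellTiter-Glo luminescence following 16 hr treatment with test compounds at 37C.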

[4] = qHTS assay to identify small molecule antagonists of the estrogen receptor beta (ER-beta) signaling pathway - cell viability counter screen (AID 1259382); note: nearly all actives have a fitted effect of over 55% in size; note: potency is the fitted concentration of half-maximal effect
Procedure, shortened: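 Tox21 10K library tested in qHTS format on ER-beta-bla HEK293T cells stimulated with 1nM E2; 16 hr treatment at 37C. Same-well CellTiter-Glo luminescence served as the cell viability measure.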

[5] = biological target: Estrogen receptor (Homo sapiens) (UniProt P03372); test: qHTS assay to identify small molecule agonists of the estrogen receptor alpha (ER-alpha) signaling pathway in the presence of an antagonist (AID 1259383; calls by dose curve; note: nearly all actives have a fitted effect of over 15% in size; note: potency is the fitted concentration of half-maximal effect; for activation: top concentration of the series differs between compounds)
Chain of Estrogen receptor (Homo sapiens) (P03372 whole entry, looked up): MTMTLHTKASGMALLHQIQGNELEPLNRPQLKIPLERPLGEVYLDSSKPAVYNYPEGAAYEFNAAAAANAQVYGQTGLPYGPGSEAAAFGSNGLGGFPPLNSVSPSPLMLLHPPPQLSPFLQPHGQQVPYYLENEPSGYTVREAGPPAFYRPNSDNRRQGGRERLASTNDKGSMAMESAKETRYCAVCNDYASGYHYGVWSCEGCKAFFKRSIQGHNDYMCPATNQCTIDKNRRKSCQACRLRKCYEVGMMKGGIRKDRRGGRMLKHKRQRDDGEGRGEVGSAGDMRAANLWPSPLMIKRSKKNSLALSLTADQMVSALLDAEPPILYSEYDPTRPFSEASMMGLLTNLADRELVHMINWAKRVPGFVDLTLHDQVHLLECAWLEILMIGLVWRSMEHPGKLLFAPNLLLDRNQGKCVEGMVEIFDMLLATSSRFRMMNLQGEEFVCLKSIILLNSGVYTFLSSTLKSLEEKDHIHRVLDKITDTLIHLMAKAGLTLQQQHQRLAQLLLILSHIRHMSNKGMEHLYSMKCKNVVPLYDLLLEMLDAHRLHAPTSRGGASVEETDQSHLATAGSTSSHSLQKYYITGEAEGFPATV
Procedure, shortened: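 In VM7Luc4E2 cells, 4,000 per well, compounds at 15 concentrations were co-incubated 22hr at 37C with 10.0nM final ICI-182,780. Luminescence from the stably transfected 4×ERE-luciferase reporter was recorded 30min after ONE-Glo addition.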

[6] = qHTS assay to identify small molecule agonists or antagonists of the thyroid stimulating hormone receptor (TSHR) signaling pathway - wild type cell line counter screen (AID 1259384; calls by dose curve)
Procedure, shortened: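 Wild-type HEK293 cells were plated 18 h at 37 C/5% CO2, pin-dosed with compound plus Ro20-1724 medium, held 30 min at room temperature, then given cAMP-d2 and anti-cAMP-cryptate; fluorescence was read after 1 h. Fifteen concentrations, triplicate.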

[7] = biological target: Thyrotropin receptor (Homo sapiens) (UniProt P16473); test: qHTS assay to identify small molecule antagonists of the thyroid stimulating hormone receptor (TSHR) signaling pathway (AID 1259385; calls by dose curve; note: nearly all actives have a fitted effect of over 20% in size)
Chain of Thyrotropin receptor (Homo sapiens) (P16473 whole entry, looked up): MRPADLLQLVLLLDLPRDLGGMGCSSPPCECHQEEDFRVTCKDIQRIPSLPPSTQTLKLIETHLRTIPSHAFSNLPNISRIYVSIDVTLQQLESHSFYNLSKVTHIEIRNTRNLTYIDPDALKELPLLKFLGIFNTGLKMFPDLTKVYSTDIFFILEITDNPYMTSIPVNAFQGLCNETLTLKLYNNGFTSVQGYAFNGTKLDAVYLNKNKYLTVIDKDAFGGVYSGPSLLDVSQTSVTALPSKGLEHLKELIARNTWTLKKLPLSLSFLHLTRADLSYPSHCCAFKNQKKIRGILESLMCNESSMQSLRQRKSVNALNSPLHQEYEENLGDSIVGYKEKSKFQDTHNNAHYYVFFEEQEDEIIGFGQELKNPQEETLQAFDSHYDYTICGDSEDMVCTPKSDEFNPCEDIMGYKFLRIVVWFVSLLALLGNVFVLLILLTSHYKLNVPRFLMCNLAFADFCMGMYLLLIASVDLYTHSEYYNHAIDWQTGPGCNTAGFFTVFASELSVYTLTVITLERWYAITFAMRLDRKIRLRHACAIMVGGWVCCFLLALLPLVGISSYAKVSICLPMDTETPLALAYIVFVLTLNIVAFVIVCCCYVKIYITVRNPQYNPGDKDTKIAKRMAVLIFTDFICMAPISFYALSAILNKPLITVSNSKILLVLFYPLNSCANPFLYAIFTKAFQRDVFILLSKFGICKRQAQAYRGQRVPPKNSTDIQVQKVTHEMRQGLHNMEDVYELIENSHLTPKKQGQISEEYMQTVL
Procedure, shortened: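 TSHR-HEK293 cells were plated and held 18 h at 37C/5% CO2, then given compound plus Ro20-1724 and stimulated with TSH at 1.5 ng/mL final. After 30 min at room temperature, cAMP was detected with cAMP-d2/anti-cAMP-cryptate (1 h) by fluorescence.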

[8] = qHTS assay to identify small molecule agonists of the estrogen receptor alpha (ER-alpha) signaling pathway in the presence of an antagonist - cell viability counter screen (AID 1259386);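 note: cells exposed to compounds for 22 h at 37 °C before the viability read; nearly all actives have a fitted effect of over 30% in size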; note: potency is the fitted concentration of half-maximal effect
Procedure, shortened: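 Fluorescent CellTiter-Fluor viability signal from VM7Luc4E2 cells, with the reagent added during the final hour of a 22hr compound exposure at 37C in the presence of 10.0nM ICI-182,780.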

[9] = biological target: Progesterone receptor (Homo sapiens) (UniProt P06401); test: qHTS assay to identify small molecule agonists of the progesterone receptor (PR) signaling pathway (AID 1346784; calls by dose curve; note: nearly all actives have a fitted effect of over 30% in size)
Chain of Progesterone receptor (Homo sapiens) (P06401 whole entry, looked up): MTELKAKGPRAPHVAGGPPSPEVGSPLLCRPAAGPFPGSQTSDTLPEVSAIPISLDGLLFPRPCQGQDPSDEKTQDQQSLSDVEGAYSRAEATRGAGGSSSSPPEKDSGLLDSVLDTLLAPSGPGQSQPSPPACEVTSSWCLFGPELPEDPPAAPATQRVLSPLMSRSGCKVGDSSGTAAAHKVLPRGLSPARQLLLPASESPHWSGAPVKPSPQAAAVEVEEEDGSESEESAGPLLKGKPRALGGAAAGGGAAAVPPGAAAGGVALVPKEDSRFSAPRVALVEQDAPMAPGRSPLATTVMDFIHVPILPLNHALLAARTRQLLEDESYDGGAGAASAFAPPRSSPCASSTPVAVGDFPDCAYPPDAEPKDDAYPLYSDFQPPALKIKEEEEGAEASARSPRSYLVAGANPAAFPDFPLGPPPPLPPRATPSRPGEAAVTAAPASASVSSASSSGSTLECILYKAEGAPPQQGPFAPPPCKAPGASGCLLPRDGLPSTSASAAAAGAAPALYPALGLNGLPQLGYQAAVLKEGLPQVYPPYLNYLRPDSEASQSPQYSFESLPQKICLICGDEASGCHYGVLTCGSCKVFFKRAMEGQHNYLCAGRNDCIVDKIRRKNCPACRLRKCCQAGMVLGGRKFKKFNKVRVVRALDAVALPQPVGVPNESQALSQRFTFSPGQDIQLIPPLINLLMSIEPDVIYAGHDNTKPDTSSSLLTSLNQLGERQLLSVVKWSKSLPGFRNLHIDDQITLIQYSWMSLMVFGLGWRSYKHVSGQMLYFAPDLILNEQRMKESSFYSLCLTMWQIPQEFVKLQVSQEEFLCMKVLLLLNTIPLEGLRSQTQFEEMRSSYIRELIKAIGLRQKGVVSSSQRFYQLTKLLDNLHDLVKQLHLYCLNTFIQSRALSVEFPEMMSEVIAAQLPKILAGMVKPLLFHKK
Procedure, shortened: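 Agonist qHTS: compounds pinned onto 3,000 PR-UAS-bla HEK 293T cells per well in charcoal-stripped serum medium, 16hr at 37C, then beta-lactamase activity measured by LiveBLAzer FRET fluorescence after 2 hours at room temperature.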

[10] = biological target: Progesterone receptor (Homo sapiens) (UniProt P06401); test: qHTS assay to identify small molecule antagonists of the progesterone receptor (PR) signaling pathway (AID 1346795; active = well fitted inhibition curve with a large enough effect in the signal ratio in the repeat runs, not every such curve was filed as active; the % refers to the signal ratio; note: potency is the fitted concentration of half-maximal effect)
Procedure, shortened: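 Antagonist mode with agonist R5020 at 1 nM final and 16 hr incubation at 37C. Reporter was beta-lactamase driven by UAS in HEK293T (PR-UAS-bla), 2% charcoal-stripped serum; signal from LiveBLAzer FRET substrate, 2 hr at room temperature.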

[11] = qHTS assay to identify small molecule antagonists of the progesterone receptor (PR) signaling pathway - cell viability counter screen (AID 1346798); note: nearly all actives have a fitted effect of over 50% in size; note: potency is the fitted concentration of half-maximal effect
Procedure, shortened: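 Cytotoxicity read as CellTiter-Glo luminescence (30 min, room temperature) in the same wells as the beta-lactamase readout. HEK293T PR-UAS-bla cells in charcoal-stripped 2% FBS received compound and R5020, then 16 h at 37C, 5% CO2.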

[12] = qHTS assay to identify small molecule agonists of the progesterone receptor (PR) signaling pathway - cell viability counter screen (AID 1346799; calls by dose curve; note: nearly all actives have a fitted effect of over 45% in size; note: potency is the fitted concentration of half-maximal effect)
Procedure, shortened: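 Cytotoxicity measured by CellTiter-Glo luminescence (30 min, RT) in the same wells as the PR beta-lactamase agonist read. Those HEK293T cells had 16 h compound treatment at 37 C in 2% charcoal-stripped FBS medium.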

[13] = qHTS assay to identify small molecule antagonists of the TGF-beta/Smad signaling pathway - cell viability counter screen (AID 1346824); note: nearly all actives have a fitted effect of over 50% in size; note: potency is the fitted concentration of half-maximal effect
Procedure, shortened: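 SBE-bla HEK 293T cells were plated overnight at 37 C, then given compounds in DMSO plus TGF-beta1 (added as 0.25 ng/mL solution) for 5 hr. After the bla read, CellTiter-Glo was added to the same wells and luminescence read after 30 min at room temperature.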

[14] = qHTS assay to identify small molecule agonists of the TGF-beta/Smad signaling pathway - cell viability counter screen (AID 1346829); note: nearly all actives have a fitted effect of over 45% in size; note: potency is the fitted concentration of half-maximal effect
Procedure, shortened: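 In parallel with the Smad reporter read, viability of HEK 293T cells stably carrying SBE-bla is quantified by ATP luminescence following 5 hr compound treatment.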

[15] = biological target: Estrogen receptor beta (Homo sapiens) (UniProt Q92731); test: qHTS assay to identify small molecule agonists of the estrogen receptor beta (ER-beta) signaling pathway (AID 1259377; active = well fitted activation curve with a large enough effect in the signal ratio in the repeat runs, not every such curve was filed as active; the % refers to the signal ratio; note: potency is the fitted concentration of half-maximal effect)
Chain of Estrogen receptor beta (Homo sapiens) (Q92731 whole entry, looked up): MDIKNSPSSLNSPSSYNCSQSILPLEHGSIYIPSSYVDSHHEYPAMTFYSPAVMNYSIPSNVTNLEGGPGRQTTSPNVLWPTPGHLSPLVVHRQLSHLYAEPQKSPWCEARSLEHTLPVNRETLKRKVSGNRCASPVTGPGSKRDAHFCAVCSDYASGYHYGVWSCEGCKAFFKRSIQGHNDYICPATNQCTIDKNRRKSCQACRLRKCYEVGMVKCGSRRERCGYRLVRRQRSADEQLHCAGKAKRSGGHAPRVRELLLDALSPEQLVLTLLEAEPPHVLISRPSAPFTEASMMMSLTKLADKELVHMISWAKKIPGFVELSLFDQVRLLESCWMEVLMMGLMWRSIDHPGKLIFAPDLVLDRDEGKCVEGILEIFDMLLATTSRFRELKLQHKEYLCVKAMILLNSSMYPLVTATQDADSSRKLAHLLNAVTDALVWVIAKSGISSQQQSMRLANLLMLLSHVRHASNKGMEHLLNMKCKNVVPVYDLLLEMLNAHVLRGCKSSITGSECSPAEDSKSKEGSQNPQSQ
Procedure, shortened: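 Ratiometric beta-lactamase FRET read-out came after 2 h substrate loading at room temperature. It followed 16 h compound treatment at 37C of GripTite HEK293T cells carrying a UAS-bla reporter, plated in 2% charcoal-stripped FBS medium.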

[16] = qHTS assay to identify small molecule agonists of the TGF-beta/Smad signaling pathway (AID 1346859; active = well fitted activation curve with a large enough effect in the signal ratio in the repeat runs, not every such curve was filed as active; the % refers to the signal ratio; note: series mostly up to about 77 µM)
Procedure, shortened: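 Fluorescence (ex 405 nm; em 460 and 530 nm) was read 2 h after LiveBLAzer FRET substrate at RT. The preceding compound treatment of overnight-plated SBE-bla HEK293T cells lasted 5 h at 37 C.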

[17] = biological target: Thyrotropin-releasing hormone receptor (Homo sapiens) (UniProt P34981); test: qHTS assay to identify small molecule antagonists of the thyrotropin-releasing hormone receptor (TRHR) signaling pathway (AID 1346877; active = well fitted inhibition curve with a large enough effect in the repeat runs, not every such curve was filed as active; note: series mostly up to about 51 µM)
Chain of Thyrotropin-releasing hormone receptor (Homo sapiens) (P34981 whole entry, looked up): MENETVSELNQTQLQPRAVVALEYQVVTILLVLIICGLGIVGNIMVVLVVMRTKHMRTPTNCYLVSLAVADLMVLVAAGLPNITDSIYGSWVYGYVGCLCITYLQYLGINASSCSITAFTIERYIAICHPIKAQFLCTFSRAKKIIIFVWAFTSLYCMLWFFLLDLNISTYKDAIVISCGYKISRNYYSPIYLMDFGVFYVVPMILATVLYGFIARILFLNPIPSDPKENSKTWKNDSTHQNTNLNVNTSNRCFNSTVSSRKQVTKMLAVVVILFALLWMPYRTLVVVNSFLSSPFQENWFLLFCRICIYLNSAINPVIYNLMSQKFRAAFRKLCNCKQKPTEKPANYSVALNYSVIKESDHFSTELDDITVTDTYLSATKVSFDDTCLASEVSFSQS
Procedure, shortened: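 In this cell-based calcium flux format, HEK293 cells expressing TRHR received test compound for 5 min before the agonist TRH (1 nM final). Dye loading lasted 2 h at 37 °C.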

[18] = biological target: Thyrotropin-releasing hormone receptor (Homo sapiens) (UniProt P34981); test: qHTS assay to identify small molecule agonists of the thyrotropin-releasing hormone receptor (TRHR) signaling pathway (AID 1346891; calls by dose curve; note: series mostly up to about 58 µM)
Procedure, shortened: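 Agonist-mode intracellular calcium readout: kinetic fluorescence over 3 min at 1 s intervals after compound addition to TRHR-HEK293 cells (18 h seeded, 2 h dye-loaded at 37 C). Fifteen concentrations, triplicates.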

[19] = biological target: Androgen receptor (Homo sapiens) (UniProt P10275); test: qHTS assay to identify small molecule agonists of the androgen receptor (AR) signaling pathway in the presence of an antagonist (AID 1259381; calls by dose curve; note: nearly all actives have a fitted effect of over 15% in size)
Chain of Androgen receptor (Homo sapiens) (P10275 whole entry, looked up): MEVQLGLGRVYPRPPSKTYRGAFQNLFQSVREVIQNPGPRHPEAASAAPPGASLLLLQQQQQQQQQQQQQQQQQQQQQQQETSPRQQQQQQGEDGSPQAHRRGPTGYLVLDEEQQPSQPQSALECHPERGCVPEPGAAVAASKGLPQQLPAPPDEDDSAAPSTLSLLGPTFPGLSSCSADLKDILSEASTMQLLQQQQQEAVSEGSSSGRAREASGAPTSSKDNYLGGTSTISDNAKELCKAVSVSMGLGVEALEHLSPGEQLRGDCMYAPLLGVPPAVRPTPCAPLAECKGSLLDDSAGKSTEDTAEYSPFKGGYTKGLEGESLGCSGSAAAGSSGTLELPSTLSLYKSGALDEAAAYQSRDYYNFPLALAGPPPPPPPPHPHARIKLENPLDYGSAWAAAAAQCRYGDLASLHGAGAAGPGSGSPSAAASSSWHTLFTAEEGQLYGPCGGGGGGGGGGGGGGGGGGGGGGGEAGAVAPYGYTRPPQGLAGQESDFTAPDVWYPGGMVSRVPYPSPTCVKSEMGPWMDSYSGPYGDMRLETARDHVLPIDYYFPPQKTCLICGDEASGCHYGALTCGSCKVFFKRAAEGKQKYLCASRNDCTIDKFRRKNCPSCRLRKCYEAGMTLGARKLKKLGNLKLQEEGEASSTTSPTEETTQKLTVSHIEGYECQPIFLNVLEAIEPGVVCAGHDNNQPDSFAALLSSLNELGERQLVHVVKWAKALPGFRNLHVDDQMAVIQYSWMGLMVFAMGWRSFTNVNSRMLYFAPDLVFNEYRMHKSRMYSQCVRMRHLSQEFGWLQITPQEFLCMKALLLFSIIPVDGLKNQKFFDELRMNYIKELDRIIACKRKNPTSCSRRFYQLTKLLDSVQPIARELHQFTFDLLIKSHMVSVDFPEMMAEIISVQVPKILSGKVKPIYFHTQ
Procedure, shortened: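 Here, 15-concentration compound series were pin-transferred onto MDA-kb2 MMTV-luciferase cells already dosed with nilutamide (3.0uM final). After 16hr at 37C, ONE-Glo was added and luminescence read 30min later at room temperature.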

[20] = biological target: Estrogen receptor beta (Homo sapiens) (UniProt Q92731); test: qHTS assay to identify small molecule antagonists of the estrogen receptor beta (ER-beta) signaling pathway (AID 1259378; active = well fitted inhibition curve with a large enough effect in the signal ratio in the repeat runs, not every such curve was filed as active; the % refers to the signal ratio)
Procedure, shortened: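 ER-beta-UAS-bla HEK293T (GripTite) cells in 2% charcoal-stripped FBS medium were preincubated 6 hr at 37C, dosed with compound, then stimulated with 1 nM E2 (final) for 16 hr; beta-lactamase reporter read by B/G FRET fluorescence after 2 hr substrate loading.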

Row | SMILES | Potency [1] | Potency [2] | Potency [3] | Potency [4] | Potency [5] | Potency [6] | Potency [7] | Potency [8] | Potency [9] | Potency [10] | Potency [11] | Potency [12] | Potency [13] | Potency [14] | Potency [15] | outcome [16] | Potency [17] | Potency [18] | Potency [19] | Potency [20]
1 | CCN(CC)C(=S)S | 5.49 µM (active) and 2.42 µM (active) | inactive | 6.08 µM (active) and 9.69 µM (active) | 12.1 µM (active) | inactive | inactive | inactive | inactive | inactive | 49 µM (active) and 6.82 µM (active) and 13.7 µM (active) | 61.6 µM (active) and 7.65 µM (active) and 17.2 µM (active) | 17.1 µM (active) and inactive | inactive | inactive |  |  |  |  |  | 
2 | CC(C)=CCN1CC[C@@]2(C)c3cc(O)ccc3C[C@@H]1[C@@H]2C | inactive |  | inactive | inactive | inactive | inactive | inactive |  | inactive | inactive | inactive | inactive | inactive | inactive | inactive | inactive | inactive | inactive |  | 
3 | CN(C)C(=S)SSC(=S)N(C)C | 47.9 nM (active) and 306 nM (active) and 531 nM (active) | 60.3 µM (active) and 68.6 µM (active) and inactive | 135 nM (active) and 1.72 µM (active) and 119 nM (active) | 479 nM (active) and 273 nM (active) and 237 nM (active) | inactive |  |  | 30.2 µM (active) and 30.6 µM (active) | inactive | 135 nM (active) | 170 nM (active) and 386 nM (active) and 266 nM (active) | 344 nM (active) and 298 nM (active) | 19.2 µM (active) and 43.6 µM (active) and 26.8 µM (active) | 34.2 µM (active) and inactive |  | inactive |  |  | inactive | 
4 | Fc1ccc(C(OCCN2CCN(CCCc3ccccc3)CC2)c2ccc(F)cc2)cc1 | 5.31 µM (active) | 26.6 µM (active) | 26.6 µM (active) | 26.6 µM (active) | inactive | inactive |  | 29.8 µM (active) |  |  |  |  |  |  |  | inactive |  | inactive | inactive | 
5 | CSC(=O)c1c(C(F)F)nc(C(F)(F)F)c(C(=O)SC)c1CC(C)C | inactive | inactive |  | inactive | inactive | inactive | inactive | inactive | inactive | 30500 nM (active) | inactive | inactive | inactive | inactive | inactive | inactive | inactive |  |  | 
6 | Nc1ccc(Cl)cc1C(=O)c1ccccc1F | inactive | inactive | inactive | inactive | inactive | inactive | inactive |  | inactive |  | inactive | inactive | inactive | inactive |  | inactive | inactive |  | inactive | 
7 | ClCBr | inactive | inactive |  | inactive |  | inactive | inactive | inactive | inactive | inactive | inactive | inactive | inactive | inactive |  | inactive | inactive |  |  | inactive
8 | O=C1C(Cl)=C(Cl)C(=O)C(Cl)=C1Cl | 4.84 µM (active) and 12.2 µM (active) | 60.9 µM (active) and inactive | 60.9 µM (active) and 54.5 µM (active) | 60.9 µM (active) | inactive |  |  |  | inactive | inactive | inactive | inactive |  | inactive |  |  | inactive | inactive | inactive | 
9 | Cc1ccc2cc3c(ccc4ccccc43)c3c2c1CC3 | inactive | inactive | inactive |  |  | inactive | inactive | inactive | inactive |  | inactive | inactive | inactive | inactive |  |  | inactive |  |  | inactive
10 | CC(C)Br | inactive |  |  |  | inactive | inactive | inactive | inactive | inactive |  |  | inactive | inactive | inactive | inactive |  | inactive | inactive |  | 
11 | [Cl][Hg][c]1ccccc1 | 0.0243 µM (active) | 12.2 µM (active) | 3.44 µM (active) | 3.06 µM (active) | inactive |  |  | 17.2 µM (active) |  |  | 3.06 µM (active) | 3.06 µM (active) | 19.5 µM (active) | 17.4 µM (active) |  |  |  |  | inactive | 
12 | CC[C@]1(O)CC[C@H]2[C@@H]3CCC4=CCCC[C@@H]4[C@H]3CC[C@@]21C | 13.3 µM (active) |  |  |  | 0.0019 µM (active) | inactive |  | inactive |  |  |  |  | inactive | inactive | 0.0067 µM (active) | inactive |  |  |  | 
13 | N#Cc1sc2c(=O)c3ccccc3c(=O)c=2sc1C#N | 3.86 µM (active) | 17.2 µM (active) | 21.7 µM (active) | 17.2 µM (active) | inactive | inactive |  | 7.7 µM (active) |  |  | 30.6 µM (active) | 30.6 µM (active) | 49 µM (active) | 38.9 µM (active) |  |  |  | inactive | inactive | 
